This passage reports sensor-assay potency score (higher = more potent) results from the OligoGym collection.
Further: reference of the scale not given here.

The target in one test is SLC10A7. Kind of test: pooled miR-30 sensor sort-seq; sequence = guide strand. The settings on record: shRNA.
On to TTACTTACCAAAAAACTTCCAA, for which the sensor-assay potency score (higher = more potent) was found to be 0.24.
On the same count and under the same terms, for TACATCATTATAAACTCTGTAA the value was -0.408; for TTTAGCTCCAGCGATCGCCAGC, -1.45.
The same measure, in the same setting: for TATAGATACAACATTTACTTGC the value was 0.105; for TTCTGCCTTGATACCATCCAAG, -1.16.
TAAACTATGTTTACTTACCAAA: the sensor-assay potency score (higher = more potent) is -1.05.
For the sequence ATGAGGAGTACACTGCTGCTGA, the sensor-assay potency score (higher = more potent) was -0.89.
The same measure, in the same setting: for AACAGTATGAGAACAAGGCTGA the value was 0.508.

A further test has as its target SLC12A1. The test is described as above. The settings on record: shRNA.
In the case of TTTCTTGTTTATCAACAGCAGT, the sensor-assay potency score (higher = more potent) was -1.1.
The same measure, in the same setting: for TATGACACTAACTTGAAAGCGA the value was 0.571.
As for TTCCAATGCTAGTCTCTCCTGT, the sensor-assay potency score (higher = more potent) amounted to 0.793.
The same measure, in the same setting: the figure for TTGTAGACTCAACTACTTCTTA is -0.589.
TATCTTTGATAGTCGCTTCCAA: the sensor-assay potency score (higher = more potent) was 0.0928.
Same read-out and setting: the figure for TTTGTGAGGATTTCCAACCAAG is -0.956.
On the same count and under the same terms, the figure for TTGATGACAAACATGACTGCAC is 0.915; for TTGAATATTTTGTAGACTCAAC it is -1.22.
For TTGTGTGAGAATCATAAGCGTG, the sensor-assay potency score (higher = more potent) was -0.782.
The same measure, in the same setting: for TTTCTTATATCCAATCACCAGA the value was -0.816; for TTGCTCGTGAATCTCAAGCAGG, -0.686; for TTGAGTGCTGGCTTCCACCAGT, -0.0176.

In another test the target is SLC12A6. Described as above. Particulars: shRNA.
As to TACTGTTGTCTTCTAATTGGGC, the sensor-assay potency score (higher = more potent) is -0.548.
The same measure, in the same setting: the figure for TTTTTGAAGAAGTAGAGGCTGC is 0.521.
Still for that read-out and setting: for TAAGTCTTCATCTAGTTTCAGT the value was -0.702; for TATCAAAATATTCATCTCCTTC, -0.342.
Same read-out and setting: the figure for TTGTCTCTGAGAACAACCCCTT is -0.146.
For the sequence TTGTTAACTATAACCTCGTTGA, the sensor-assay potency score (higher = more potent) is -0.0795.
Same read-out and setting: for TTCTTTAGTAAGATGAAGCTGT the value was 0.156; for TTTTAGTGTGTGGAGGTCCTTC, -0.634.
Turning to TAGCTTGTAGCAGCCTCGGTGC, the sensor-assay potency score (higher = more potent) was -1.11.
Same read-out and setting: for TATTGAGATAAGCATTTCGAGC the value was -1.39.
Same read-out and setting: for TTACTCGGGAACTAGATCGAGA the value was -0.428; for TGTACTTGTAGATCATACCAGC, -0.605.

Another test addresses SLC13A5. Described as above. Particulars: shRNA.
As for TTTCTTGCTCTCTAGCCCGCAG, the sensor-assay potency score (higher = more potent) is -0.697.
The same measure, in the same setting: the figure for TTTAAAATTGAATCTCATGTAA is -0.532; for TTATGTTCATTATGACTCCTGT it is 0.0164; for TTGTCTCTCATGTCTGTCTCTT it is -0.189.
With TTTTTCTTGCTCTCTAGCCCGC, the sensor-assay potency score (higher = more potent) is -0.694.
The same measure, in the same setting: for TACACAACCTCTTCCGCTCTTG the value was -0.374; for TATGACTCCTGTTTTCACCATG, -1.13; for TTTAATGAGAGCAAGAGCTGGA, 0.762.
